Assay outcomes (PubChem BioAssay)
Shown are actives, neighbours in structure and some others; about 3.5% of the full set was active somewhere.
Pf apPOL inh = Pf-apPOL DNA polymerase inhibition; Recombinant Pf-apPOL, molecular beacon fluorescence, 1.5 h; inhibition, % at 10 µM; actives 0.25% (n = 210,000); AID 1794808
mHTT-CaM PPI inh = inhibitors of human mutant huntingtin-calmodulin interaction; inhibition, % at 15 µM; actives 3.6% (n = 190,000); P42858; AlphaScreen His-mHTT/GST-CaM binding, luminescence;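 further: 0% = both proteins with DMSO and 100% = one protein alone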
Target sequence (P42858 whole entry, looked up, stated change not applied): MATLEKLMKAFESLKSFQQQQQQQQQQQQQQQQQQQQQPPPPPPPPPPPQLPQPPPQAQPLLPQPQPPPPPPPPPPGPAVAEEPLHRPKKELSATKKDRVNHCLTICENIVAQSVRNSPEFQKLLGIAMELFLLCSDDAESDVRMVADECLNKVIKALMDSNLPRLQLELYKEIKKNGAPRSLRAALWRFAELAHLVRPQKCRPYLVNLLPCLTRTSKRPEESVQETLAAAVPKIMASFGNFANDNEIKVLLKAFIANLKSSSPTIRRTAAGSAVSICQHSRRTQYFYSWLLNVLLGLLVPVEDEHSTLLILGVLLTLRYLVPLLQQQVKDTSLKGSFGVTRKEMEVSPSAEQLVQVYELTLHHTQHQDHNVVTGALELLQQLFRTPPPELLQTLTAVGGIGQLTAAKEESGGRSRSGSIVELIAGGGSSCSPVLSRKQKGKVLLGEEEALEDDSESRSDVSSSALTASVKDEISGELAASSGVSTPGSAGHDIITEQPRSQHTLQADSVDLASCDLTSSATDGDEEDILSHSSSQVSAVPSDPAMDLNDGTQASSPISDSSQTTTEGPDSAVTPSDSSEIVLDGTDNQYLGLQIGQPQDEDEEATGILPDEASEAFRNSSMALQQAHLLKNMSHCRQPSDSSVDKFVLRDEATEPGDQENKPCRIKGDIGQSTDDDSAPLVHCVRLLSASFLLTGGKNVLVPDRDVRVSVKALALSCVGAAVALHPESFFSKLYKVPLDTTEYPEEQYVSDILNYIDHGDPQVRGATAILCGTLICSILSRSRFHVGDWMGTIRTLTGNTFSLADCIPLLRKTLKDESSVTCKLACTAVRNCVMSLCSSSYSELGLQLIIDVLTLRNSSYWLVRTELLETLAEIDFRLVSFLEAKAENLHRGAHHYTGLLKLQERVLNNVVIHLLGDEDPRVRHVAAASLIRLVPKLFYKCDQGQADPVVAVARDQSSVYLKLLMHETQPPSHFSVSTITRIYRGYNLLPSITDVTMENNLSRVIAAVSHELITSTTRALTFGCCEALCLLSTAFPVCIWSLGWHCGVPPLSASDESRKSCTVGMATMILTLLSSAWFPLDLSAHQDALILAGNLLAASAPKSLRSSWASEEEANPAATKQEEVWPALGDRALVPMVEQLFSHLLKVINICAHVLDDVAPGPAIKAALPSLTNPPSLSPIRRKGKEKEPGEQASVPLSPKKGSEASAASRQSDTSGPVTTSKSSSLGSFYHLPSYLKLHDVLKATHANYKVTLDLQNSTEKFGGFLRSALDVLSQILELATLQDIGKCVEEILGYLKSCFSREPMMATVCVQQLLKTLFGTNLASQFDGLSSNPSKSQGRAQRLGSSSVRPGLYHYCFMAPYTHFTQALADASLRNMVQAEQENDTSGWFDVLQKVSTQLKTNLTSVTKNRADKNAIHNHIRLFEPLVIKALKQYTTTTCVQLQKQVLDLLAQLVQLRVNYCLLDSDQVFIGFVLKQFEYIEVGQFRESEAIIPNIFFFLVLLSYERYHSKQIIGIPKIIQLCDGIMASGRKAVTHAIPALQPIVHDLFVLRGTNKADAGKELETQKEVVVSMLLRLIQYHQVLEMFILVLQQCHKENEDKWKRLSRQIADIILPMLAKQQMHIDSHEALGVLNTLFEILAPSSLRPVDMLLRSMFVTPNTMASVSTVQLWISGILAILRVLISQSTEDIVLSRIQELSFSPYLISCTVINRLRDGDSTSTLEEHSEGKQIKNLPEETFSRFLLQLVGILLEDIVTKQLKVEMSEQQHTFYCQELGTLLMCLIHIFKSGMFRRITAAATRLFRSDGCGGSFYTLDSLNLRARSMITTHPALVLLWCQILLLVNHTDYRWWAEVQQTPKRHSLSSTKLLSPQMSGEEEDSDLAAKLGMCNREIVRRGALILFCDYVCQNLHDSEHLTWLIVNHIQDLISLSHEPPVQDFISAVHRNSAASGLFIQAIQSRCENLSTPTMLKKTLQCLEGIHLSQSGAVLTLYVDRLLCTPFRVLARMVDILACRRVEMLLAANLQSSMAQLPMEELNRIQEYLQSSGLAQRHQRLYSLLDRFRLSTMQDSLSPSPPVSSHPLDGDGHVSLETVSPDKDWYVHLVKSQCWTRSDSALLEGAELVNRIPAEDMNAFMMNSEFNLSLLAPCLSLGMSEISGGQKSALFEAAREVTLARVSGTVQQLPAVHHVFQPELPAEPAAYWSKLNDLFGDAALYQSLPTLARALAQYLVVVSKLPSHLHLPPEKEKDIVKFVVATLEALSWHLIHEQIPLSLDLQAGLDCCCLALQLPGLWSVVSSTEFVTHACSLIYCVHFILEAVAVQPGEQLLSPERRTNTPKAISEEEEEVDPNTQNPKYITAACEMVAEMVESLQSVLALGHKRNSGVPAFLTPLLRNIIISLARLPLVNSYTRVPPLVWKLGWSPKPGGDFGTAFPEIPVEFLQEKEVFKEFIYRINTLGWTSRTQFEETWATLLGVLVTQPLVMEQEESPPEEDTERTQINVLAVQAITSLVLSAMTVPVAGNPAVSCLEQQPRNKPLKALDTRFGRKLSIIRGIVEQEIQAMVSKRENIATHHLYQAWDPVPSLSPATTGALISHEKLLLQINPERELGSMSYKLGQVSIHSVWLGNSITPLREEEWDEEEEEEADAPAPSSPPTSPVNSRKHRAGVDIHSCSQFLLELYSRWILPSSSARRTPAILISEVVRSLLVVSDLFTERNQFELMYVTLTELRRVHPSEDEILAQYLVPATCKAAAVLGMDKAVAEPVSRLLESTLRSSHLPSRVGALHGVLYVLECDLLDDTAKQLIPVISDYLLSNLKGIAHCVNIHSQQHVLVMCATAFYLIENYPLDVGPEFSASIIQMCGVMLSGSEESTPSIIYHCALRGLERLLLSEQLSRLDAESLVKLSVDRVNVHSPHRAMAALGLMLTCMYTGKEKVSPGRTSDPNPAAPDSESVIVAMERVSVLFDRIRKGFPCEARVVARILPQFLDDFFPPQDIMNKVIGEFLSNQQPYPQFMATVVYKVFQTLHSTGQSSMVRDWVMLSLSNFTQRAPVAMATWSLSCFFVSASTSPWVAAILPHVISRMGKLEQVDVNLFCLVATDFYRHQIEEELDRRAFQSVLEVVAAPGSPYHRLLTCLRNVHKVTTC
An asterisk follows results filed as active; i = inactive; · = not tested or not shown; + = active, no number; ! = not confirmed by another sample. No stated cut-off is given here; in the data, active means inhibition above about 50%; inactive means the rest.

SMILES | Pf apPOL inh | mHTT-CaM PPI inh
CNc1ncnc2c1C(c1ccc([N+](=O)[O-])cc1)c1c(NC)ncnc1O2 | 16.0 | 52.0*
COc1ccc(-c2nnc(SCC(=O)O)n2N)cc1 | 0.7 | -1.4
Cc1ncc(CO)c2cc(-c3nnc(Nc4ccccc4F)s3)c(=O)oc12 | -3.8 | -1.0
CCCN1CC=C2C(C#N)=C(N)C(C#N)(C#N)C3(CCN(CC)CC3)C2C1 (stereo not drawn) | -17.9 | 7.0
Cn1nc(COCc2ccccc2)c2c1CCN(S(=O)(=O)c1ccc3c(c1)CCC3)C2 | -1.7 | 56.5*
C/C(=N/Nc1nnc(C)c(=O)[nH]1)C(=O)O | · | +
O=C(Nc1c2c(nn1-c1ccc([N+](=O)[O-])cc1)CSC2)c1cc([N+](=O)[O-])ccc1Cl | -6.0 | 6.0
COc1cccc(C2Oc3c(OC)cccc3C3CC(c4ccc(C)o4)=NN32)c1 (stereo not drawn) | -15.5 | 57.0*
COC1(C#CC(=O)c2ccc([N+](=O)[O-])cc2)CCCCC1 | -11.0 | 50.0
COc1cc(OC)c(C2C(C#N)=C(N)SC(N)=C2C#N)cc1OC | · | 70.5*
O=C(O)CCc1cn(CCC(=O)O)cn1 | · | -6.7
Cc1nc(SCc2ccc(C(F)(F)F)cc2)[nH]c(=O)c1Oc1cccc(C(F)(F)F)c1 | -5.4 | ·
COc1ccc(N=c2scc(-c3ccc4c(c3)OCCO4)n2CCO)cc1 | -1.8 | 53.0*
CC(C)CC(NC(=O)c1ccco1)C(=O)O (stereo not drawn) | 61.3* | -2.4
Cc1sc2cc(C(=O)N3CCOCC3)[nH]c2c1CN1CCOCC1 | 0.3 | 100.2*
COc1ccc(CC(=O)N2CC(c3nc(C)no3)C3(CCOCC3)C2)cc1 (stereo not drawn) | -3.4 | -3.8
CCS(=O)(=O)NCCc1ccc(OC)cc1 | 1.2 | -2.4
CCOC(=O)NC(=O)c1ccsc1NC(=O)c1nc2ccccc2s1 | 8.4 | 62.3*
CC(C)CN1CCC(C(=O)N2CCCC2)CC1 | 87.8* | -3.5
COc1ccc(Cl)cc1N1C=C(C#N)S(=O)(=O)c2ccccc21 | -1.9 | -1.3
Cc1ccccc1C(=O)Nc1cccc(NC(=O)c2sc3ccccc3c2Cl)c1 | -7.5 | -0.4
COc1ccc2nc(-c3cccc(NC(=O)COc4ccc(C(C)=O)cc4OC)c3)cn2n1 | -9.0 | 64.2*
O=C(CN1CCC2(CC1)N=C(c1cccc(F)c1)C(=O)N2)Nc1cc(F)ccc1F | 10.1 | 2.1
O=C1C=C(c2ccc(Cl)cc2)C(=O)N1c1ccccc1Cl | -2.8 | 62.0*
CCN1C(=O)NC(=O)/C(=C/c2cn(CCOc3ccc(F)cc3)c3ccccc23)C1=O | -4.0 | 13.0
SMILES | Pf apPOL inh | mHTT-CaM PPI inh
COc1cc(SC)ccc1C(=O)Nc1ccc(Br)cc1 | -1.3 | -4.3
CCCCCCN1C[C@@H](n2cc(C3CC3)nn2)[C@H](O)C[C@@H]1c1ccc(Cl)cc1 | 0.9 | 23.2
CCn1cc2c3c(cccc31)CN(C(=O)Nc1cc(F)ccc1F)CC2 | -8.2 | -6.9
O=C(Nc1cccc(C(F)(F)F)c1)N1CCC2(CC1)Nc1ccccc1-n1cccc12 | 3.7 | 97.4*
CCNC(=O)C1Cc2ccccc2N2CCN(c3cnccn3)CC12 (stereo not drawn) | -1.1 | 6.6
CN(C)c1ccc(C=Nc2ccc3c(c2)OCCO3)cc1 | -1.4 | 23.0
O=C1NN(c2ccc(F)cc2)C(=O)/C1=C/c1cccc(Br)c1 | 16.6 | 70.0*
Cn1c(=O)n(Cc2ccccc2Cl)c2ccccc21 | -2.5 | 3.0
O=C(NCCOc1ccc2nnc(-c3ccc(F)cc3)n2n1)c1cc(-c2ccco2)[nH]n1 | 63.5* | -5.7
COc1ccc(N2CC(c3nnc(NC(=O)c4ccc(C(C)(C)C)cc4)o3)CC2=O)cc1 (stereo not drawn) | -3.3 | 8.5
O=C1OCCN1C(=O)[C@H]1[C@H](c2ccc(Cl)cc2)C(c2ccccc2)=NN1c1ccccc1 | -8.1 | -9.4
CC1=NN(C(=O)COc2cc(C)c(Cl)c(C)c2)C(O)(C(F)(F)F)C1 (stereo not drawn) | -3.2 | 12.0
CC[C@@H]1C(=O)[C@H](Cc2ccccc2)[C@H]2CCCC(=O)N3CC[C@@H]1[C@@H]23 | -1.4 | 16.9
CC(C)c1n[nH]c(C2CCCN2C(=O)c2n[nH]c3ccccc23)n1 (stereo not drawn) | -2.8 | -1.3
O=C1NC(=O)C(=Cc2cccn2-c2ccc(Cl)cc2)C(=O)N1 | 37.0 | 66.0*
COc1ccc(C(NC(=O)Cc2ccccc2)c2ccc3cccnc3c2O)cc1OC (stereo not drawn) | 87.0*! | 100.0*
Oc1c(C(c2ccncc2)N2CCOCC2)ccc2cccnc12 (stereo not drawn) | -5.5 | 100.0*
Cc1ccc(N2C(=O)C3C(c4ccccc4F)OC4(C(=O)c5ccccc5C4=O)C3C2=O)cc1 (stereo not drawn) | -2.5 | 22.0
Oc1ccc(Br)cc1/C=N/n1cnnc1 | · | i
CC(=O)N1CCCC(c2ccnc(Nc3cccc(C)c3)n2)C1 (stereo not drawn) | -6.8 | 10.9
O=C(c1ccc([N+](=O)[O-])cc1)N1CCN(Cc2c[nH]c3ccccc23)CC1 | -1.8 | 20.5
